Measured values reported in PubChem BioAssay AID488809 (Broad Institute, 2010).
Entries with a potency or affinity are not part of this list. Inconclusive results are not listed. A number with no mark means an inactive call. The source made the active and inactive calls. How the calls were made is not given here.

Assay: cytotoxicity in NIH-3T3 fibroblasts, dose response, cytotoxicity control for antifungal drug resistance project, cell-based, Alamar Blue, fluconazole, dry powder (AID 488809)
Conditions: NIH-3T3 fibroblasts + fluconazole, Alamar Blue viability, 48 h; series mostly up to 26 µM
For `COC(=O)Cn1nc(C)c2ccccc21`, the outcome was “inactive”. With `COC(=O)Cn1nc(-c2ccc(C)cc2)c2ccccc21` the outcome was “inactive”. For `O=C(Cn1c2ccccc2c2nc3n(c(=O)c21)CCCS3)c1ccc(F)cc1`, the outcome was “inactive”. With `COC(=O)Cn1nc(-c2ccc(Cl)cc2)c2ccccc21` the outcome was “inactive”. For `O=C(O)c1c2ccccc2nn1Cc1ccc(Cl)cc1`, the outcome was “inactive”. In the case of `O=C(c1ccc(Cl)cc1)N1CCN(c2ccc(Cl)cc2)CC1`, the outcome was “inactive”. In the case of `CNC(=O)Cn1nc(-c2ccccc2)c2ccccc21`, the outcome was “inactive”. For `CCCCNC(=O)N1CCN(c2ccnc3cc(Cl)ccc23)CC1`, the outcome was “inactive”. With `Cc1nn(S(C)(=O)=O)c2ccccc12` the outcome was “inactive”. In the case of `Cc1ccc(C(=O)N2CCN(c3ccnc4cc(Cl)ccc34)CC2)cc1`, the outcome was “inactive”. For `O=C(Cn1nc(-c2ccccc2)c2cc(Cl)ccc21)N1CCOCC1`, the outcome was “inactive”. In the case of `COC(=O)Cn1nc(-c2ccccc2)c2cc(Cl)ccc21`, the outcome was “inactive”. With `O=C(Cn1c2ccccc2c2nc3n(c(=O)c21)CCS3)N1CCCC1` the outcome was “inactive”. For `O=C(Cn1c2ccccc2c2nc3n(c(=O)c21)CCS3)NCCc1ccc(Cl)cc1`, the outcome was “inactive”. In the case of `CCOC(=O)c1c2ccccc2nn1Cc1ccc(Cl)cc1`, the outcome was “inactive”. In the case of `O=C(O)c1nn(Cc2ccc(Cl)cc2)c2ccccc12`, the outcome was “inactive”. For `O=C(c1ccc(Cl)cc1)N1CCN(c2ccccn2)CC1`, the outcome was “inactive”. With `CCCNC(=O)Cn1nc(-c2ccccc2)c2ccccc21` the outcome was “inactive”. For `CC1CCN(C(=O)Cn2c3ccccc3c3nc4n(c(=O)c32)CCS4)CC1`, the outcome was “inactive”. In the case of `O=C(Cn1nc(C(=O)N2CCCCC2)c2ccccc21)N1CCOCC1`, the outcome was “inactive”. `COc1ccc2c(c1)c1nc3n(c(=O)c1n2CC(=O)N1CCC(C)CC1)CCS3` gave an activity change, negative = toxicity of 15.5% [at 2.6 µM]. For `COc1ccc(OC)c2c(C)cc(N3CCN(C(=O)c4ccc(Cl)cc4)CC3)nc12`, the outcome was “inactive”. In the case of `O=c1c2[nH]c3ccccc3c2nc2n1CCS2`, the outcome was “inactive”. With `COC(=O)Cn1nc(-c2ccccc2)c2ccccc21` the outcome was “inactive”. With `O=C(c1ccccc1)N1CCN(c2ccnc3cc(Cl)ccc23)CC1` the outcome was “inactive”.
